# Data published in PubChem BioAssay.
# For some assays here: Potency and affinity values are given separately. Calls of active or inactive are those of the source.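 Rule for the calls, unless noted: active = calcium signal cut by more than 3 SD below the full-agonist control yet still positive, in both repeats and the earlier primary screen; inactive = the rest.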
# Legend:
# [1] = test system: TRPC4 beta (transient receptor potential cation channel C4), mouse; test: activators of mouse TRPC4 channel, confirmation, cell-based, Fluo4 calcium, HEK293 TRPC4beta/mu-opioid, duplicates, 10 µM (AID 2426;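 active = fluorescence ratio normalized to control raised more than 50% in primary screen plus both repeat runs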;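 for activation: percent rise of integrated ratio over buffer wells lacking compound which define 0%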); conditions: Fluo4 calcium fluorescence, at 10 µM; stronger effect = higher value
# [2] = test system: transient receptor potential cation channel C4 beta (TRPC4), mouse; test: activators of mouse TRPC4 channel, confirmation, cell-based, second round, Fluo4, HEK293 TRPC4beta/mu-opioid, 1 µM (AID 2461;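 active = primary screen active and over 50% activation in each of two duplicate runs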;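 for activation: 0% = wells without test compound as baseline of integrated fluorescence ratio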); conditions: Fluo4 calcium fluorescence, at 1 µM; stronger effect = higher value
# [3] = test system: TRPC4 (transient receptor potential cation channel C4 beta), mouse; test: positive allosteric modulators of mouse TRPC4, confirmation, cell-based, second round, Fluo-4, HEK293 TRPC4beta/mu-opioid, 1 µM (AID 2554;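 active = primary screen hit whose fluorescence ratio, in both repeats, exceeds the weak agonist control mean by 3 SD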); conditions: DAMGO EC20, Fluo-4 calcium flux, at 1 µM; stronger effect = higher value
# [4] = test system: TRPC4 beta (transient receptor potential cation channel C4), mouse; test: positive allosteric modulators of mouse TRPC4, confirmation, cell-based, Fluo-4, HEK293 TRPC4beta/mu-opioid (AID 2555;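 active = primary screen hit whose calcium fluorescence ratio, in both repeats, exceeds the weak agonist control mean by 3 SD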); conditions: DAMGO EC20, Fluo-4 calcium flux, at 10 µM; stronger effect = higher value
# [5] = target: Short transient receptor potential channel 4 (Mus musculus) (UniProt Q9QUQ5); test: inhibitors of mouse TRPC4 channel, confirmation, cell-based, Fluo4, HEK293 TRPC4beta/mu-opioid (AID 2636); conditions: DAMGO, Fluo4 calcium flux, at 10 µM; stronger effect = higher value
# Sequence of Short transient receptor potential channel 4 (Mus musculus) (Q9QUQ5 whole entry, looked up): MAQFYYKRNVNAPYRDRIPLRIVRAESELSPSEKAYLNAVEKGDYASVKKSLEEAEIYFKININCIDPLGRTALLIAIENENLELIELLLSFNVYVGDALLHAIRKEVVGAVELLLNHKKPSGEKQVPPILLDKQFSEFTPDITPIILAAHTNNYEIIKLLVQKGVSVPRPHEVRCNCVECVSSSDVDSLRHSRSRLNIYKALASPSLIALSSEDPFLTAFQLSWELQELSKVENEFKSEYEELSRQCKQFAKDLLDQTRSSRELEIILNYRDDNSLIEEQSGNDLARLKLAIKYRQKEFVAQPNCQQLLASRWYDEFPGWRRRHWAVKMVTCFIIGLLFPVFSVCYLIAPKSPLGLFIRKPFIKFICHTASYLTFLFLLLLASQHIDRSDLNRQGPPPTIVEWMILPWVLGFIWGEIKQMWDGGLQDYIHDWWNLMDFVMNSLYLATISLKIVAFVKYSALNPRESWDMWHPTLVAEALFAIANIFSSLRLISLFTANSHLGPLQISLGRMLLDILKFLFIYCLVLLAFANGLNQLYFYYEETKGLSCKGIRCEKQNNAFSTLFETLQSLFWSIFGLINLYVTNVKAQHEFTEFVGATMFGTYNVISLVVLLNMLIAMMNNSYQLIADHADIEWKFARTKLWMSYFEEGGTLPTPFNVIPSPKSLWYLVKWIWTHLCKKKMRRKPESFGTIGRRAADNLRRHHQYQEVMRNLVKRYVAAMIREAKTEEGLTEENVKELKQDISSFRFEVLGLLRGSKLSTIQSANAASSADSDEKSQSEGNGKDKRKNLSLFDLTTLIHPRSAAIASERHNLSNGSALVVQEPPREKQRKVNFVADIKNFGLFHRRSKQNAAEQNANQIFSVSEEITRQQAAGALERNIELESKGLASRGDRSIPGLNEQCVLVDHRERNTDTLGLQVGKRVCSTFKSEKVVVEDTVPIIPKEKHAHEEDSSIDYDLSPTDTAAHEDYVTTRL
# [6] = target: Short transient receptor potential channel 4 (Mus musculus) (UniProt Q9QUQ5); test: inhibitors of mouse TRPC4 channel, confirmation, cell-based, second round, Fluo4, HEK293 TRPC4beta/mu-opioid, 1 µM (AID 2637;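 active = calcium signal ratio cut to more than 3 SD under the fully stimulated control mean yet still positive, in both repeats and the primary screen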); conditions: Fluo4 calcium flux, DAMGO, at 1 µM; stronger effect = higher value
# [7] = target: Short transient receptor potential channel 4 (Mus musculus) (UniProt Q9QUQ5); test: TRPC4 positive allosteric modulators, dose response, cell-based, HEK293 TRPC4/mu-opioid, Fluo-4 calcium, EC20 DAMGO (AID 434941;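 active = earlier screen potentiator hit that boosts the TRPC4 ion channel at some dose, with a dose response; inactive = no potentiation, no dose response, or not a prior hit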;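 note: calcium entry triggered by an EC20 dose of DAMGO at the co-expressed mu-opioid receptor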)
# [8] = target: Short transient receptor potential channel 4 (Mus musculus) (UniProt Q9QUQ5); test: mouse TRPC4 channel inhibitors, dose response, cell-based, HEK293 TRPC4/mu-opioid, Fluo-4 calcium (AID 434942;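 active = primary screen inhibitor hit that blocks the TRPC4 channel at some tested dose, yielding a dose curve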)
# [9] = target: Short transient receptor potential channel 6 (Mus musculus) (UniProt Q61143); test: inhibition of mouse TRPC6 channel, confirmation, selectivity assay for TRPC4 inhibitor project, cell-based, HEK293, membrane potential dye, duplicate (AID 434948;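 active = active in primary screen and both duplicates, each dropping signal beyond three positive-control SD with fluorescence still positive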); conditions: HEK293 TRPC6, membrane potential dye fluorescence, at 10 µM, stimulated with maximal-effect acetylcholine; stronger effect = higher value
# Sequence of Short transient receptor potential channel 6 (Mus musculus) (Q61143 whole entry, looked up): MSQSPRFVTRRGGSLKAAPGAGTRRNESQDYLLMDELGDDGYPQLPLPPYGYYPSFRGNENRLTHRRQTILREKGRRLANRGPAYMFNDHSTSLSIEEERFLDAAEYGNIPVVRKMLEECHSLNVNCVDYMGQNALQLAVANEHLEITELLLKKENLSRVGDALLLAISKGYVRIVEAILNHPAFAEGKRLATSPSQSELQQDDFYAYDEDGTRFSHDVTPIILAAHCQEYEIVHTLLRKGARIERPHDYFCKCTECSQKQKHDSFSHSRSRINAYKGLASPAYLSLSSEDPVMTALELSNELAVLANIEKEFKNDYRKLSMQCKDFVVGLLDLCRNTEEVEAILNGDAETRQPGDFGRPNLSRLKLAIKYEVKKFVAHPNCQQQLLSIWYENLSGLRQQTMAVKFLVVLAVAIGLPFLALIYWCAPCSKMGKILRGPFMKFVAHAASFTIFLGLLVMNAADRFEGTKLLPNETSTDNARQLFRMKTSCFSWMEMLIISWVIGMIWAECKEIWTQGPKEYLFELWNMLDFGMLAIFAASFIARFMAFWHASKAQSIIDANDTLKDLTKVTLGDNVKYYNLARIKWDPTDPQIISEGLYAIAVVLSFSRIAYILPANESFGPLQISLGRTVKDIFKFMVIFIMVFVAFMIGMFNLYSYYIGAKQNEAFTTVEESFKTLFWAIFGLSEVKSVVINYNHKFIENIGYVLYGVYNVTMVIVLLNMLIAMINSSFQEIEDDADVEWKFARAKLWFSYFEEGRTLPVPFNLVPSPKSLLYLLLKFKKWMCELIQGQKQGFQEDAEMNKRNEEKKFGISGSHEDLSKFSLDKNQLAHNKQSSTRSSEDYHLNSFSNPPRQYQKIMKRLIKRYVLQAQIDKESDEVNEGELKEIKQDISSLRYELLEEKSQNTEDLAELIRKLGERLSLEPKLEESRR
# [10] = target: Short transient receptor potential channel 6 (Mus musculus) (UniProt Q61143); test: activation of mouse TRPC6 channel, confirmation, selectivity assay for TRPC4 activator project, cell-based, HEK293, membrane potential dye, duplicate (AID 434950;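 active = membrane potential signal rise above negative control mean plus 3 SD in both duplicates, also active in the earlier TRPC4 screen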;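 for activation: 0% = buffer only wells and 100% = acetylcholine maximal-effect wells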); conditions: HEK293 TRPC6, membrane potential fluorescence, at 10 µM; stronger effect = higher value
# [11] = target: Short transient receptor potential channel 6 (Mus musculus) (UniProt Q61143); test: TRPC6 potentiation by TRPC4 potentiator hits, confirmation, selectivity assay for TRPC4 potentiator project, HEK293 cells, membrane potential dye, duplicate (AID 434952;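 active = compound raising the membrane signal above positive-control mean plus 3 SD in both repeats, and a primary screen hit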); conditions: HEK293 TRPC6, membrane potential dye fluorescence, at 10 µM, maximal acetylcholine added after compound; stronger effect = higher value
# [12] = target: Short transient receptor potential channel 4 (Mus musculus) (UniProt Q9QUQ5); test: calcium flux activators in TRPC4/5HT1a cells, counter-screen for TRPC4 activator project, cell-based, second counter screen, HEK293 TRPC4/5HT1a, Fluo-4 (AID 434977;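 active = calcium signal rise above buffer-control mean plus 5 SD in both duplicates, and also a hit in the primary screen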;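 for activation: plate controls were assay buffer for no effect and maximal serotonin response for full effect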); conditions: Fluo-4 calcium flux, at 10 µM; stronger effect = higher value
# [13] = calcium flux inhibitors in TRPC4/5HT1a cells, confirmation, counter-screen for TRPC4 inhibitor project, cell-based, second counter screen, HEK293 TRPC4/5HT1a, Fluo-4 (AID 434978;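 active = primary screen active whose calcium signal fell more than 3 SD beyond the full-serotonin control mean in both duplicate plates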;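 note: serotonin given first at submaximal then at maximal dose after compound preincubation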); conditions: Fluo-4 calcium flux, at 10 µM, serotonin added to trigger calcium flux; stronger effect = higher value
# [14] = test system: TRPC4 (mouse), co-expressed with 5HT1a in HEK293; test: calcium flux potentiators in TRPC4/5HT1a cells, confirmation, counter-screen for TRPC4 potentiator project, cell-based, second counter screen, HEK293 TRPC4/5HT1a, Fluo-4 (AID 434979;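 active = signal rise over 3 SD above mean of control wells given weak agonist, in both repeats and first screen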); conditions: Fluo-4 calcium flux, at 10 µM, serotonin added at its EC20 dose; stronger effect = higher value
# [15] = calcium flux activation in mu-opioid HEK293 cells, confirmation, counter-screen for TRPC4 activator project, cell-based, HEK293 mu-opioid receptor line (AID 449723;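 active = hit in primary screen, with calcium signal over 5 SD above buffer well mean in both duplicates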;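 note: counter screen cells carry the mu-opioid receptor alone and lack TRPC4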); conditions: Fluo-4 calcium fluorescence, at 10 µM; stronger effect = higher value
# [16] = calcium flux enhancement in mu-opioid HEK293 cells, confirmation, counter-screen for TRPC4 allosteric potentiator project, cell-based, HEK293 mu-opioid receptor line (AID 449724;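 active = calcium signal rise more than 3 SD above the low-dose agonist control mean, in both duplicate plates and the primary screen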); conditions: Fluo-4 calcium flux, at 10 µM, compound added before EC20 DAMGO stimulus; stronger effect = higher value
smiles,measurement,setting,value
CCCCN(CC)CCCNC(=O)Cn1nc(Cc2cccnc2)c2ccccc2c1=O,activation,[1],86% (active)
same,outcome,[2],inactive
same,outcome,[3],inactive
same,outcome,[4],inactive
same,outcome,[5],inactive
same,outcome,[6],inactive
same,outcome,[7],inactive
same,outcome,[8],inactive
same,outcome,[9],inactive
same,outcome,[10],inactive
same,outcome,[11],inactive
same,activation,[12],28.3% (active)
same,outcome,[13],inactive
same,outcome,[14],inactive
same,outcome,[15],inactive
same,outcome,[16],inactive
CCOc1ccccc1N(CC(=O)N1CCOCC1)S(=O)(=O)c1ccc(SC)cc1,activation,[1],164% (active)
same,outcome,[2],inactive
same,outcome,[3],inactive
same,outcome,[4],inactive
same,outcome,[5],inactive
same,outcome,[6],inactive
same,outcome,[7],inactive
same,outcome,[8],inactive
same,outcome,[9],inactive
same,activation,[10],89% (active)
same,outcome,[11],inactive
same,activation,[12],134% (active)
same,outcome,[13],inactive
same,outcome,[14],inactive
same,activation,[15],111% (active)
same,outcome,[16],inactive
COc1ccc(C(CNc2ncnc3sc(C)c(C)c23)N(C)C)cc1 (stereo not drawn),activation,[1],227% (active)
same,activation,[2],113% (active)
same,outcome,[3],inactive
same,outcome,[4],inactive
same,outcome,[5],inactive
same,outcome,[6],inactive
same,outcome,[7],inactive
same,outcome,[8],inactive
same,outcome,[9],inactive
same,outcome,[10],inactive
same,outcome,[11],inactive
same,outcome,[12],inactive
same,outcome,[13],inactive
same,outcome,[14],inactive
same,outcome,[15],inactive
same,outcome,[16],inactive
CNCCOc1ccc(Cl)c(Cl)c1,activation,[1],81% (active)
same,activation,[2],54% (active)
same,potentiation,[3],44% (active)
same,potentiation,[4],23% (active)
same,outcome,[5],inactive
same,outcome,[6],inactive
same,outcome,[7],inactive
same,outcome,[8],inactive
same,outcome,[9],inactive
same,activation,[10],39.5% (active)
same,outcome,[11],inactive
same,activation,[12],24.9% (active)
same,outcome,[13],inactive
same,potentiation,[14],24% (active)
same,outcome,[15],inactive
same,outcome,[16],inactive
CN(C)CCNC(=O)c1c(NC(=O)c2ccccc2)sc2c1CCCC2,activation,[1],161% (active)
same,outcome,[2],inactive
same,outcome,[3],inactive
same,outcome,[4],inactive
same,outcome,[5],inactive
same,outcome,[6],inactive
same,outcome,[7],inactive
same,outcome,[8],inactive
same,outcome,[9],inactive
same,outcome,[10],inactive
same,outcome,[11],inactive
same,outcome,[12],inactive
same,outcome,[13],inactive
same,outcome,[14],inactive
same,outcome,[15],inactive
same,outcome,[16],inactive
O=C(NCCc1ccccn1)c1ccc(COc2ccccc2)o1,outcome,[1],inactive
same,outcome,[2],inactive
same,outcome,[3],inactive
same,outcome,[4],inactive
same,outcome,[5],inactive
same,outcome,[6],inactive
same,outcome,[7],inactive
same,outcome,[8],inactive
same,outcome,[9],inactive
same,activation,[10],35% (active)
same,outcome,[11],inactive
same,activation,[12],58.4% (active)
same,outcome,[13],inactive
same,outcome,[14],inactive
same,outcome,[15],inactive
same,outcome,[16],inactive
S=C(NCCc1cnc[nH]1)NC1CCCC1,activation,[1],220% (active)
same,activation,[2],135% (active)
same,outcome,[3],inactive
same,outcome,[4],inactive
same,outcome,[5],inactive
same,outcome,[6],inactive
same,outcome,[7],inactive
same,outcome,[8],inactive
same,outcome,[9],inactive
same,outcome,[10],inactive
same,outcome,[11],inactive
same,activation,[12],79.6% (active)
same,outcome,[13],inactive
same,outcome,[14],inactive
same,outcome,[15],inactive
same,outcome,[16],inactive
CC1CCN(CCCNS(=O)(=O)c2cc(Br)cc3c2N(C(=O)C2CC2)CC3)CC1,activation,[1],91% (active)
same,activation,[2],63% (active)
same,outcome,[3],inactive
same,outcome,[4],inactive
same,outcome,[5],inactive
same,outcome,[6],inactive
same,outcome,[7],inactive
same,outcome,[8],inactive
same,outcome,[9],inactive
same,outcome,[10],inactive
same,outcome,[11],inactive
same,activation,[12],26.3% (active)
same,outcome,[13],inactive
same,outcome,[14],inactive
same,outcome,[15],inactive
same,outcome,[16],inactive
